Experimental data: PubChem BioAssay AID1159580 (chemical genetic matrix, 2015)
In all, about 5,500 compounds went through this assay and about 2,000 (36%) were called active. Not shown: some 18% with an inconclusive outcome. Rule as the data show it: active = normalized growth mostly below about 0.91 (no sharp cut-off); inconclusive = no clear call, values can overlap the other calls; inactive = mostly above about 0.92. This is one part of the list.

Experiment: chemical genetic growth profiling, strain panel (AID 1159580);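 also: tested at 20 µM; growth read once vehicle control cultures reached saturation at 30 °C; 1 = growth at the plate median or of vehicle wells; lower values mean less growth of the strain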
Details: growth OD

Measured: normalized growth

CC(C)(C)c1cc(C(C)(C)C)n(-c2ccc([N+](=O)[O-])cc2)n1
inactive: S. cerevisiae deletion strains, locus YAL013W, strain DEP1, stronger effect = lower value 1.02 | S. cerevisiae deletion strains, locus YBR229C, strain ROT2, stronger effect = lower value 1.01 | S. cerevisiae deletion strains, locus YCL061C, strain MRC1, stronger effect = lower value 0.994 | S. cerevisiae deletion strains, locus YDL101C, strain DUN1, stronger effect = lower value 1.01 | S. cerevisiae deletion strains, locus YDR150W, strain NUM1, stronger effect = lower value 0.991 | S. cerevisiae deletion strains, locus YEL061C, strain CIN8, stronger effect = lower value 1.02 | S. cerevisiae deletion strains, locus YGR078C, strain PAC10, stronger effect = lower value 1.01 | S. cerevisiae deletion strains, locus YHR030C, strain SLT2, stronger effect = lower value 1.06 | S. cerevisiae deletion strains, locus YHR087W, strain rtc3, stronger effect = lower value 1.01 | S. cerevisiae deletion strains, locus YJL187C, strain SWE1, stronger effect = lower value 1 | S. cerevisiae deletion strains, locus YJR043C, strain POL32, stronger effect = lower value 1.02 | S. cerevisiae deletion strains, locus YJR075W, strain HOC1, stronger effect = lower value 0.997 | S. cerevisiae deletion strains, locus YKL190W, strain CNB1, stronger effect = lower value 0.998 | S. cerevisiae deletion strains, locus YLR039C, strain RIC1, stronger effect = lower value 1.04 | S. cerevisiae deletion strains, locus YLR058C, strain SHM2 (second series), stronger effect = lower value 1.01 | S. cerevisiae deletion strains, locus YLR085C, strain ARP6, stronger effect = lower value 1.01 | S. cerevisiae deletion strains, locus YLR262C, strain YPT6, stronger effect = lower value 1.01 | S. cerevisiae deletion strains, locus YML094W, strain GIM5, stronger effect = lower value 1.04 | S. cerevisiae deletion strains, locus YMR219W, strain ESC1, stronger effect = lower value 1 | S. cerevisiae deletion strains, locus YMR263W, strain SAP30, stronger effect = lower value 0.999 | S. cerevisiae deletion strains, locus YMR307W, strain GAS1, stronger effect = lower value 0.995 | S. cerevisiae deletion strains, locus YNL153C, strain GIM3, stronger effect = lower value 1 | S. cerevisiae deletion strains, locus YNL298W, strain CLA4 (second series), stronger effect = lower value 1.05 | S. cerevisiae deletion strains, locus YNL322C, strain KRE1, stronger effect = lower value 1 | S. cerevisiae deletion strains, locus YNR030W, strain Alg12, stronger effect = lower value 1.04 | S. cerevisiae deletion strains, locus YOL006C, strain TOP1, stronger effect = lower value 1.06 | S. cerevisiae deletion strains, locus YPL055C, strain LGE1, stronger effect = lower value 1.04 | S. cerevisiae deletion strains, locus YPL241C, strain CIN2, stronger effect = lower value 1.07 | S. cerevisiae deletion strains, locus YPR135W, strain CTF4, stronger effect = lower value 1.03 | S. cerevisiae strains, strain wild type, stronger effect = lower value 1.01
